Measured values as given in PubChem BioAssay (NCATS).
Records with an inconclusive call do not appear. Calls of active or inactive are those of the source. Unless noted, calls come from the whole dose curve; as a rule, active = well fitted curve in either direction with a large enough effect (not every such curve was filed as active); inconclusive = small, poorly fitted or top-dose-only effect, or another doubt; inactive = flat fitted curve, though single readings scatter.

Columns and labels:
[1] = AP1 Signaling Pathway (AID 357); conditions: ME-180 AP-1-bla reporter, EGF-induced, beta-lactamase ratio, 5 h;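 note: ME-180 reporter cells stimulated with EGF at its EC50 level; % is set by controls: 0 for no effect and ±100 for the full control effect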
Summary of the method: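 Titration-series screen for positive or negative modulators of EC50 EGF-induced signaling in ME-180 cells carrying an AP-1-driven beta-lactamase reporter. After 5 hours at 37 degrees Celsius, CCF4 460nm/530nm emission ratio gave %Activity; AC50 values derived.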

[2] = molecular target: Cytochrome P450 1A2 (Homo sapiens) (UniProt P05177); experiment: p450-cyp1a2 (AID 410; calls by dose curve;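 note: -100% = full effect of reference inhibitor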); conditions: recombinant CYP1A2, luciferin-ME demethylation, luminescence; series mostly up to 57 µM
Chain of Cytochrome P450 1A2 (Homo sapiens) (P05177 whole entry, looked up): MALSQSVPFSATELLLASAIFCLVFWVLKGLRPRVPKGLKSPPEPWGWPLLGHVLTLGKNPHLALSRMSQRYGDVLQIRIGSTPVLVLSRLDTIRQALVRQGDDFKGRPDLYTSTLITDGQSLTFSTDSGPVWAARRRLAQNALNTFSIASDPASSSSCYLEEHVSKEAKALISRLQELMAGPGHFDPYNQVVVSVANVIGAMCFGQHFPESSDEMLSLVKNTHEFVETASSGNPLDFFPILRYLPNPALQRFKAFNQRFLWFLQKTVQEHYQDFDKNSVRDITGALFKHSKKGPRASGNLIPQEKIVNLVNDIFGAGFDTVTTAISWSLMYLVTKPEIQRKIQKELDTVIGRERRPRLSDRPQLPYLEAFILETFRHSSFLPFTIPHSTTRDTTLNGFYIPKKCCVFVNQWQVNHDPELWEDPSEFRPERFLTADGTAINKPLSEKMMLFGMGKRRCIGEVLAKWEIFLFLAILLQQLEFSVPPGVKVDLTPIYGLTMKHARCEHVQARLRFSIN
Summary of the method: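 Inhibition was calculated relative to 57 uM furafylline (full inhibition). The reaction used human CYP1A2 at 20nM with Luciferin-ME at its Km, 100uM, driven by an NADPH-regenerating system for 60 min at room temperature.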

[3] = NFAT Signaling Pathway (AID 444); conditions: Jurkat NFAT-bla M1, carbachol, beta-lactamase ratio, 5 h;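 note: carbachol stimulus at about its EC50 of 1 µM final; % is set by controls: 0 for no effect and ±100 for the full control effect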
Summary of the method: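 Jurkat cells with NFAT-driven β-lactamase reporter and co-expressed M1 receptor, stimulated with carbachol (final 1 uM, ~EC50), compound titration, 5 h at 37 °C. CCF4 loaded 1 h at RT; 460/530 nm ratio gave %activity and AC50.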

[4] = Stat Signaling Pathway (AID 446); conditions: ME-180 SIE beta-lactamase reporter, IL-6 stimulated, 5 h;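 note: ME-180 cervical cancer cells given 40 pM IL-6 alongside compound; SIE-controlled beta-lactamase reporter measured as 460/530 nm FRET emission ratio; % is set by controls: 0 for no effect and ±100 for the full control effect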
Summary of the method: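 ME-180 cells carrying a SIE-driven beta-lactamase reporter are stimulated with 40 pM IL-6 for 5 h at 37C in the presence of compound. The 460/530 nm FRET substrate ratio is read after 2.5 h at RT. Data are normalised to 300 pM IL-6 and to 125 nM JAK inhibitor controls.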

[5] = molecular target: 3',5'-cyclic-AMP phosphodiesterase 4B (Homo sapiens) (UniProt Q07343); experiment: qHTS Assay for Inhibitors of PDE-IV (AID 607; active = well fitted activation curve with a large enough effect in the main read-out, with a control signal flat, not every such curve was filed as active; note: % of control where 0% means no effect); conditions: HEK293 ACTOne CNG channel cells, membrane potential fluorescence; series mostly up to 22.9 µM
Chain of 3',5'-cyclic-AMP phosphodiesterase 4B (Homo sapiens) (Q07343 whole entry, looked up): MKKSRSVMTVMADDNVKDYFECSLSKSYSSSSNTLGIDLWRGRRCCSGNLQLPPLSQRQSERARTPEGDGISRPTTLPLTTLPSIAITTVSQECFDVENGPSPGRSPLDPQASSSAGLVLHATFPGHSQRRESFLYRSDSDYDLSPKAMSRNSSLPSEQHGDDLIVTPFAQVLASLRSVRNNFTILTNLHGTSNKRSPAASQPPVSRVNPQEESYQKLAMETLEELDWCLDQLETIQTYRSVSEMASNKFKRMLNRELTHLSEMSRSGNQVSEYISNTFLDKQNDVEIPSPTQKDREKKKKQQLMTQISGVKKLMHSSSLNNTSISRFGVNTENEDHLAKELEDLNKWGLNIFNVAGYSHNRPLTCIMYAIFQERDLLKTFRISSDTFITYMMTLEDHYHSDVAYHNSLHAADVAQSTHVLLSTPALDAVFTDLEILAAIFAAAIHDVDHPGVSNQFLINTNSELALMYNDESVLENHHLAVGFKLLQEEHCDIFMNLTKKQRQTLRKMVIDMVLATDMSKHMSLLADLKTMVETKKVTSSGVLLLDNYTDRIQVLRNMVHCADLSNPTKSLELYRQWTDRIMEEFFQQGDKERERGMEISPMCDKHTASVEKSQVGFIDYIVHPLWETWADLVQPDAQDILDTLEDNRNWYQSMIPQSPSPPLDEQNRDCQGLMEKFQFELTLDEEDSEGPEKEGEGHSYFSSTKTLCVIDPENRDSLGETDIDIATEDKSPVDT
Summary of the method: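 HEK293 ACTOne cells with CNG channel (1000/well), endogenous PDE4; membrane potential dye, compounds up to 22.9 uM final. Fluorescence Ex 535/Em 590; RO 20-1724 (100 uM final) as reference.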

[6] = molecular target: Pyruvate kinase (Leishmania mexicana) (UniProt Q27686); experiment: qHTS Validation Assay for Inhibitors of Leishmania Mexicana Pyruvate Kinase (AID 945; active = well fitted curve in the direction sought with a large enough effect; an effect the other way counts as inactive or inconclusive;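 note: 0% = DMSO only neutral control wells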); conditions: purified L. mexicana pyruvate kinase, enzyme activity, E451W mutant enzyme; series mostly up to 57.5 µM
Chain of Pyruvate kinase (Leishmania mexicana) (Q27686 2-499 E452W): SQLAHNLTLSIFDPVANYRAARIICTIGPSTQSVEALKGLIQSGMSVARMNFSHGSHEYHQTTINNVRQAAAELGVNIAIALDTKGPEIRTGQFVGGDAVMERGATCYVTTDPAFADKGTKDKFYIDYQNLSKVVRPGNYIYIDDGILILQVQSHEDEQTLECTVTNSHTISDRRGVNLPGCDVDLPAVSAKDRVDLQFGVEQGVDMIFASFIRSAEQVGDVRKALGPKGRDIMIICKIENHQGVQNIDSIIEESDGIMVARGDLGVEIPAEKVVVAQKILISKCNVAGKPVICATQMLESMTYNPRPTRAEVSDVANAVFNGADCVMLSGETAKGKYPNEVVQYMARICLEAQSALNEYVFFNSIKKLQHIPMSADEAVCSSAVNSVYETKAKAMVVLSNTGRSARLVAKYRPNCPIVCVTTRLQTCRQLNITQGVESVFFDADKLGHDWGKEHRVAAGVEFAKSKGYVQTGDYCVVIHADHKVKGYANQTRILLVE
Summary of the method: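 Compounds are tested as eight-point concentration series. Reactions contain 0.2 nM LmPYK E451W, 0.5 mM PEP, 0.1 mM ADP, 7 mM MgCl2 and 50 mM KCl at pH 7.2, run 1 h at room temperature, then read by PKLight luminescence.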

[7] = molecular target: Alpha-galactosidase A (Homo sapiens) (UniProt P06280); experiment: Counterscreen for Glucocerebrosidase Inhibitors: qHTS Assay for Human alpha-Galactosidase at pH 4.5 (AID 992; active = well fitted curve in the direction sought with a large enough effect; an effect the other way counts as inactive or inconclusive; note: 0% is about no effect); conditions: purified enzyme, fluorogenic substrate; series mostly up to 76.9 µM
Chain of Alpha-galactosidase A (Homo sapiens) (P06280 whole entry, looked up): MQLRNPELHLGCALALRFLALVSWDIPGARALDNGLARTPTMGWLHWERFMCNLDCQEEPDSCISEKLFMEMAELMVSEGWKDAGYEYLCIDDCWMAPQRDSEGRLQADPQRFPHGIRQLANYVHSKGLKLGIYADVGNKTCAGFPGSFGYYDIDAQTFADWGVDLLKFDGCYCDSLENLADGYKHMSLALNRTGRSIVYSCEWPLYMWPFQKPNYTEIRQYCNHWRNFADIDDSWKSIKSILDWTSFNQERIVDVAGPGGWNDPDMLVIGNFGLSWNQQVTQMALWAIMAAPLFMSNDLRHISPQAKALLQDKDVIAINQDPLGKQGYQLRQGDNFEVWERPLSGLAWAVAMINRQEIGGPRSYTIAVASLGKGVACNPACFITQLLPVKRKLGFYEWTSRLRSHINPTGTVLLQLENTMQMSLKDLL
Summary of the method: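 Human enzyme (2 nM) with 80 uM 4-methylumbelliferyl alpha-D-galactopyranoside in 50 mM citric acid, 0.005% Tween-20, pH 4.5, 20 min at room temperature. Compounds 0.7 nM–77 uM; fluorescence Ex 365/Em 440 after pH 10 stop; AC50 from Hill fits.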

[8] = molecular target: alpha-glucosidase (Oryza sativa, rice) (UniProt Q653V4); experiment: Counterscreen for Glucocerebrosidase Inhibitors: qHTS Assay for Rice alpha-Glucosidase at pH 5.0 (AID 997; active = well fitted curve in the direction sought with a large enough effect; an effect the other way counts as inactive or inconclusive;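 note: 0% = full activity with enzyme and -100% = basal without enzyme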); conditions: rice alpha-glucosidase enzyme activity; series mostly up to 76.9 µM
Summary of the method: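 Rice alpha-glucosidase (4 nM final) with 400 uM 4-methylumbelliferyl-alpha-D-glucopyranoside in citrate buffer pH 5.0, 20 min at room temperature, stopped at pH 10; fluorescence 365/440 nm, compounds 0.7 nM–77 uM, AC50 from Hill fits.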

[9] = qHTS Assay for Lipid Storage Modulators (AID 1519; calls by dose curve); conditions: Drosophila S3 cells, BODIPY lipid droplet/cell ratio, laser cytometry, cells loaded with oleic acid; for activity change, negative = inhibition: at 25.7 µM (top of the series)
Summary of the method: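 Cells seeded at 5,000 per well were treated with compounds over a concentration series and loaded with oleic acid (400 uM, as added). Lipid droplet fluorescence (488 nm excitation, 500-530 nm channel) was read by laser-scanning cytometry and normalized to 20 uM Triacsin C.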

[10] = molecular target: Ubiquitin carboxyl-terminal hydrolase 1 (Homo sapiens) (UniProt O94782); experiment: Inhibitors of USP1/UAF1: Pilot qHTS (AID 504865; active = well fitted curve in the direction sought with a large enough effect; an effect the other way counts as inactive or inconclusive;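 note: rhodamine fluorescence freed from ubiquitin-rhodamine substrate followed over time; top concentration of the series differs between compounds; % is set by controls: 0 for no effect and ±100 for the full control effect; nearly all actives have a fitted effect of over 35% in size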); conditions: purified USP1/UAF1, Ub-rhodamine cleavage fluorescence; series mostly up to 54.9 µM
Chain of Ubiquitin carboxyl-terminal hydrolase 1 (Homo sapiens) (O94782 whole entry, looked up): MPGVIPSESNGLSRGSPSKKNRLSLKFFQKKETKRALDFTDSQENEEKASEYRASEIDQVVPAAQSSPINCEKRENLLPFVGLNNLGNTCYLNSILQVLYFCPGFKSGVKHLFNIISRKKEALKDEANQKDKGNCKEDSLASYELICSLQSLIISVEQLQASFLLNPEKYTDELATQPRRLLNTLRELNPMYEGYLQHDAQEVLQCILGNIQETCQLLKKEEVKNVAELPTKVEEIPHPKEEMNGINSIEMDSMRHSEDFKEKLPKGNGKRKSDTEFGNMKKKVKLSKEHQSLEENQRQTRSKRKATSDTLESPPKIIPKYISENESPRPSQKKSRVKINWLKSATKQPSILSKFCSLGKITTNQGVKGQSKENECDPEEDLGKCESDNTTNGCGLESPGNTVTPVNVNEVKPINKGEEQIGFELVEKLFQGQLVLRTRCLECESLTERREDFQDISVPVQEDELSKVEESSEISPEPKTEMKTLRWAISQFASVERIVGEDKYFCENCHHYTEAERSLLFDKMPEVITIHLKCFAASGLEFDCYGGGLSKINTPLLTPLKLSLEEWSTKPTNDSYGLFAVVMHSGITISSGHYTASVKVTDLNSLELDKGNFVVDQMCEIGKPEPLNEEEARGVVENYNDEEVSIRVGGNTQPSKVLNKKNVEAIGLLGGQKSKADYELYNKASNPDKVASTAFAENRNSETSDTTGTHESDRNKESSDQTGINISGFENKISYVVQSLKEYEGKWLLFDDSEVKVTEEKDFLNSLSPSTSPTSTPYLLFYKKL
Summary of the method: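 USP1/UAF1 complex at 1 nM preincubated 15 min at room temperature with compound, then Ub-Rho substrate added at 150 nM final. Fluorescence (480/540 nm) read kinetically in 50 mM HEPES pH 7.8, 0.5 mM EDTA, 1 mM TCEP, 0.1 mg/ml BSA, 0.01% Tween-20.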

[11] = qHTS profiling for inhibitors of Plasmodium falciparum proliferation (AID 504749; active = well fitted curve in the direction sought with a large enough effect; an effect the other way counts as inactive or inconclusive;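 note: 0% = DMSO vehicle and full inhibition = artemisinin control; nearly all actives have a fitted effect of over 60% in size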); conditions: P. falciparum in erythrocytes, SYBR Green DNA, 72 h, at 28.7 µM (top of the series)
Summary of the method: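 Readout was DNA-dye fluorescence from lysed cultures, ex 485/em 535 nm. Parasitized red cells had grown 72 h with compound; data scaled between 0.29 uM artemisinin and DMSO wells and corrected using vehicle-only plates.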

[12] = molecular target: Mitogen-activated protein kinase 10 (Mus musculus) (UniProt Q61831); experiment: JNK3 AlphaScreen Assay (AID 530); conditions: JNK3 lysate, c-Jun phosphorylation; series mostly up to 57.1 µM;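 note: kinase came from lysate of stimulated human HepG2 cells; signal reports phosphorylation of biotinylated GST-cJun 1-79 at Ser73 with 10 µM ATP; % is set by controls: 0 for no effect and ±100 for the full control effect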
Summary of the method: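 qHTS format: compounds tested as titrations against IL-1beta/TNF-alpha-activated HepG2 lysate JNK3 with biotin-GST-cJun substrate and 10 uM ATP at room temperature. Loss of anti-phospho-cJun AlphaScreen signal indicates inhibition.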

[13] = molecular target: Guanine nucleotide-binding protein G(i) subunit alpha-1 (Homo sapiens) (UniProt P63096); experiment: qHTS Assay for Inhibitors of RGS12 GoLoco Motif Activity (Green Fluorophore) (AID 879; active = well fitted curve in the direction sought with a large enough effect; an effect the other way counts as inactive or inconclusive;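 note: 0% = labeled peptide with Gαi1 and full inhibition = labeled peptide alone without protein; negative values mean loss of peptide binding seen as reduced polarization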); conditions: Galphai1/FITC-RGS12 GoLoco peptide, fluorescence polarization; series mostly up to 57.1 µM
Chain of Guanine nucleotide-binding protein G(i) subunit alpha-1 (Homo sapiens) (P63096 whole entry, looked up): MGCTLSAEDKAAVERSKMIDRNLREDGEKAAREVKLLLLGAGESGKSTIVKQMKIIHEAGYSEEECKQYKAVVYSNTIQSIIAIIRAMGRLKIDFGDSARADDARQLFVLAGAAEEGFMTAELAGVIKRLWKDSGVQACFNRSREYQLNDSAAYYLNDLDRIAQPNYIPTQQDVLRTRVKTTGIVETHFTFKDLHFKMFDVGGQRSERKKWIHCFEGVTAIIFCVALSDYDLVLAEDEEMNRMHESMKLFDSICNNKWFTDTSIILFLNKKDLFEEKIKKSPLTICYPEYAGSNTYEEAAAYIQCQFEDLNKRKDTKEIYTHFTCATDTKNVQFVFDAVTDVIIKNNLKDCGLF
Summary of the method: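 Fluorescence polarization assay: 50 nM Gαi1 with 10 nM FITC-labeled RGS12 GoLoco peptide in 10 mM Tris pH 7.5, 150 mM NaCl, 0.1 mM GDP, 0.05% NP40, 10 min at room temperature with compound.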

[14] = measured here: cell count channel max response
[15] = measured here: lipid channel max response

Compound | activity change, negative = inhibition ([1]; at 17.2 µM (top of the series)) | activity change, negative = inhibition ([1]; at 38 µM (top of the series)) | Potency [2] | activity change, negative = inhibition ([3]; at 17.2 µM (top of the series)) | activity change, negative = inhibition ([3]; at 38 µM (top of the series)) | activity, negative = inhibition ([4]; at 17.2 µM (top of the series)) | activity, negative = inhibition ([4]; at 38 µM (top of the series)) | Potency [5] | outcome [6] | outcome [7] | outcome [8] | activity change, negative = inhibition [9] | max response [9, 14] [%] | max response [9, 15] [%] | Potency [10] | activity, negative = inhibition ([11]; parasite line A) | activity, negative = inhibition ([11]; parasite line B) | Potency [12] | Potency [13]
N[C@@H](CO)C(=O)NNCc1ccc(O)c(O)c1O | 2.07% (inactive) | 14.8% (inactive) | inactive | -8.03% (inactive) | -7.62% (inactive) | -0.902% (inactive) | 4.31% (inactive) | inactive | inactive | inactive | inactive | -1.23% (inactive) | -4.75 | -6.43 | inactive | 21.9% (inactive) | 19.7% (inactive) | – | –
CC(C)(C)NC[C@H](O)c1cc(O)cc(O)c1 | -14.7% (inactive) | -8.4% (inactive) | inactive | -10.3% (inactive) | 0.832% (inactive) | -0.828% (inactive) | 3.91% (inactive) | inactive | inactive | inactive | inactive | -2.66% (inactive) | 8 | 4.68 | – | -9.2% (inactive) | -17.1% (inactive) | inactive | inactive
